Data on 17 molecules can be found in PubChem BioAssay.

Assay [1] in a line: sensitizers of A549 cells to miR-34 induction, primary screen, imaging, A549 dox-inducible miR-34, nuclei and caspase counts (AID 1347080). The following applies: A549 miR-34 inducible, Hoechst nuclei count, 48 h.
A short description of assay [2]: survival rescue of mitochondrial mutant cells in low glucose, primary screen, MELAS cybrids, Rieske KO mouse fibroblasts, CellTiter-Glo (AID 1508586;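 active = mean z-score across replicates of 1.96 or higher in either the MELAS or the Rieske mutant cell line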;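 note: z relative to plate mean and SD of compound and empty wells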). (Cellular ATP, detected with luciferase, serves as a proxy for viable cell number.)
Assay [3] relates to Hepatitis C virus NS3 helicase. Put plainly: HCV NS3 helicase inhibitors, primary screen, biochemical, fluorescence polarization, LOPAC1280 library (AID 687035; in the data active = inhibition above about 37%). The following applies: Purified HCV NS3 helicase, Cy5-dT15 ssDNA binding fluorescence polarization; stronger effect = higher value; concentration not given here. A general note: Polarisation of emitted light reports the rotation of a fluorescent probe.

Assay [4] can be described thus: Cy5 fluorescence quenching or enhancement artefacts, artefact control for HCV NS3 helicase inhibitor project, biochemical, LOPAC1280 (AID 687037; call rule not given here). The following applies: Cy5-DNA-NS3h complex fluorescence interference counterscreen.
The nature of assay [5]: phospholipid biosynthesis inhibitors in animal cells, primary screen, cell-based, LOPAC library, screen 4 (AID 1347384; call rule not given here). The following applies: phospholipid biosynthesis inhibition screen, at 10 µM.
The nature of assay [6]: viability rescue of complex I mutant cybrids, primary screen, cell-based, galactose medium, ATP luminescence (AID 1645843;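 active = z-score of at least 1.8 in each of two replicates, scored against plate mean and spread of sample wells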;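 note: positive z means more ATP and so rescue of galactose-driven cybrid death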). The following applies: complex I mutant cybrid cells, 72 h, stronger effect = higher value.
Where [7] appears, read: measured here: relative caspase fold change +Dox/-Dox.
The mark [8] stands for this setting: measured here: total cells with miR-34 induction, stronger effect = lower value.
[9] abbreviates: measured here: total cells without miR-34 induction.
Setting [10] is: MELAS cybrid survival, CellTiter-Glo 48 h, stronger effect = higher value.
Setting [11] is: Rieske KO mouse fibroblast survival, CellTiter-Glo 72 h.
Setting [12] is: stronger effect = lower value, cell number ratio, induced over uninduced.

Molecules are shown by their SMILES. Activity calls are given as the source filed them.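 Rule for the calls, unless noted: active = compounds whose cell count with miR-34 switched on is under 0.7 times the count with it off; inactive = the rest.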

On to `C[C@]12CC[C@@H]3[C@@H](CC[C@@]45O[C@@H]4C(O)=C(C#N)C[C@]35C)[C@@H]1CCC2O` (some centres undefined), for which the figures for the fold change in assay [1] (stronger effect = lower value) and in assay [1] (setting [7]) were 0.917 (inactive) and 0.921, respectively. For the same molecule, the cell count was 7740 in assay [1] (setting [8]) and 8440 in assay [1] (setting [9]). The z-score in assay [2] (setting [10]) is -0.378 (inactive); in assay [2] (setting [11]), 0.316.
Regarding `Fc1cc(F)c2c(c1)[C@H]1C=CC[C@@H]1C(c1cccnc1)N2` (some centres undefined), the results for the fold change in assay [1] (setting [12]) and in assay [1] (setting [7]) were 0.966 (inactive) and 0.287, respectively. Moreover, the figures for the cell count in assay [1] (setting [8]) and in assay [1] (setting [9]) were 1650 and 1710, respectively. In addition, the z-score is 1.16 (inactive) in assay [2] (setting [10]) and 0.671 in assay [2] (setting [11]).
In the case of `CC(=Cc1csc(C)n1)C1CC2O[C@]2(C)CCCC(C)C(O)C(C)C(=O)C(C)(C)C(O)CC(=O)O1` (some centres undefined), the fold change in assay [1] (setting [12]) was 1.08 (inactive); in assay [1] (setting [7]), 0.662. Also, the cell count in assay [1] (setting [8]) turned out to be 1610; in assay [1] (setting [9]), 1500. Moreover, the values for the z-score in assay [2] (setting [10]) and in assay [2] (setting [11]) were 1.69 (inactive) and -0.237, respectively.
Regarding `C[C@]12CCC(=O)C(O)=C1CC[C@@H]1[C@H]2CC[C@]2(C)C(=O)CC[C@@H]12`, the fold change in assay [1] (stronger effect = lower value) was 0.879 (inactive); in assay [1] (setting [7]) it was 0.764. Besides, the values for the cell count in assay [1] (setting [8]) and in assay [1] (setting [9]) were 8100 and 9210, respectively. For the same molecule, the z-score in assay [2] (setting [10]) was -0.345 (inactive); in assay [2] (setting [11]), 0.332.
With `C=CCN1CC[C@]23c4c5ccc(O)c4O[C@H]2C(=O)CC[C@@]3(O)C1C5`, the values for the fold change in assay [1] (stronger effect = lower value) and in assay [1] (setting [7]) were 0.942 (inactive) and 1.73, respectively. For the same molecule, the cell count in assay [1] (setting [8]) was 7860; in assay [1] (setting [9]), 8350. Further, the figures for the z-score in assay [2] (setting [10]) and in assay [2] (setting [11]) were 0.0762 (inactive) and -0.34, respectively.
What is called inhibition is the change of the read-out against control, counted positive when it falls. Regarding `NC(N)=NOCCC(N)C(=O)O` (centres undefined), in assay [3], the inhibition is 0% (inactive). Further, the fluorescence ratio (interference) in assay [4] is 1.1 (inactive). The figures for the fold change in assay [1] (stronger effect = lower value) and in assay [1] (setting [7]) were 0.949 (inactive) and 1.82, respectively. Besides, the cell count is 9120 in assay [1] (setting [8]) and 9610 in assay [1] (setting [9]). Also, the result in assay [5] was inactive. Further, the z-score in assay [6] was 0.49 (inactive).
Take `CC(=O)O[C@@]12CO[C@@H]1CC(O)[C@@]1(C)C(=O)C(O)C3=C(C)C(O)C[C@@](O)(C(OC(=O)c4ccccc4)[C@H]21)C3(C)C` (some centres undefined): the fold change in assay [1] (setting [12]) is 1 (inactive); in assay [1] (setting [7]), 0.634. Further, the cell count in assay [1] (setting [8]) and in assay [1] (setting [9]) was 6370 in each case. The values for the z-score in assay [2] (setting [10]) and in assay [2] (setting [11]) were -0.382 (inactive) and 1.02, respectively.
On to `Cc1ccc(-n2nccn2)c(C(=O)N2CCN(c3nc4cc(Cl)ccc4o3)CCC2C)c1` (centres undefined), for which the fold change is 0.837 (inactive) in assay [1] (stronger effect = lower value) and 0.399 in assay [1] (setting [7]). Moreover, the cell count in assay [1] (setting [8]) stood at 6970; in assay [1] (setting [9]) it was 8330. The z-score in assay [2] (setting [10]) was -0.269 (inactive); in assay [2] (setting [11]), -2.87.
In the case of `COc1ccc(S(=O)(=O)N(CCO)c2ccccc2CN(C)CC=Cc2ccc(Cl)cc2)cc1`, the fold change is 0.937 (inactive) in assay [1] (setting [12]) and 0.634 in assay [1] (setting [7]). For the same molecule, the cell count was 5210 in assay [1] (setting [8]) and 5560 in assay [1] (setting [9]). The z-score in assay [2] (setting [10]) is -0.474 (inactive); in assay [2] (setting [11]), -0.774.
Consider `CC1OC(OC2CC(O)[C@]3(CO)[C@H]4C(O)C[C@]5(C)C(C6=CC(=O)OC6)CC[C@]5(O)[C@@H]4CC[C@]3(O)C2)C(O)C(O)C1O` (some centres undefined), for which the results for the fold change in assay [1] (setting [12]) and in assay [1] (setting [7]) were 0.851 (inactive) and 1.17, respectively. For the same molecule, the cell count turned out to be 388 in assay [1] (setting [8]) and 456 in assay [1] (setting [9]). Moreover, the z-score was 0.346 (inactive) in assay [2] (setting [10]) and -0.151 in assay [2] (setting [11]).
Regarding `CC1CNCCc2ccc(Cl)cc21` (centres undefined), the values for the fold change in assay [1] (stronger effect = lower value) and in assay [1] (setting [7]) were 0.911 (inactive) and 0.645, respectively. Further, the cell count in assay [1] (setting [8]) was 8250; in assay [1] (setting [9]), 9060. Further, the z-score in assay [2] (setting [10]) was -0.213 (inactive); in assay [2] (setting [11]) it was -0.176.
Consider `O=C1C=CC[C@@H]2[C@@H]3CCCN4CCC[C@@H](CN12)[C@@H]34`, for which the figures for the fold change in assay [1] (setting [12]) and in assay [1] (setting [7]) were 0.92 (inactive) and 0.733, respectively. The cell count in assay [1] (setting [8]) worked out at 9530; in assay [1] (setting [9]), 10400. In addition, the z-score in assay [2] (setting [10]) was -0.329 (inactive); in assay [2] (setting [11]), 0.595.
With `CC1CC[C@@]2(OC1)O[C@H]1C[C@H]3[C@@H]4CC=C5CC(O[C@@H]6OC(CO)C(O[C@@H]7OC(C)C(O)C(O)C7O)C(O)C6O[C@@H]6OC(C)C(O)C(O)C6O)CC[C@]5(C)[C@@H]4CC[C@]3(C)[C@@H]1C2C` (some centres undefined), the fold change is 0.658 (active) in assay [1] (setting [12]) and 1.39 in assay [1] (setting [7]). In addition, the cell count in assay [1] (setting [8]) turned out to be 1180; in assay [1] (setting [9]), 1800. The z-score in assay [2] (setting [10]) was 2.01 (active); in assay [2] (setting [11]), -1.08.
As for `O=C1CC[C@@]2(O)C3Cc4ccc(O)c5c4[C@@]2(CCN3CC2CC2)C1O5` (some centres undefined), the fold change in assay [1] (stronger effect = lower value) is 0.922 (inactive); in assay [1] (setting [7]) it was 4.62. In addition, the cell count in assay [1] (setting [8]) amounted to 8340; in assay [1] (setting [9]) it was 9040. Further, the values for the z-score in assay [2] (setting [10]) and in assay [2] (setting [11]) were 1.92 (inactive) and -1.89, respectively.
As to `COC1CCC(OC2C[C@H]([C@]3(C)CC[C@]4(CC(O)C(C)[C@@H](C(C)C=C(C)C(=O)C(C)CC(C)C(=O)O)O4)O3)O[C@]3(O[C@@H]([C@H]4O[C@@](O)(CO)C(C)CC4C)CC3C)C2C)OC1C` (some centres undefined), the fold change in assay [1] (setting [12]) is 0.953 (inactive); in assay [1] (setting [7]) it was 1.13. The results for the cell count in assay [1] (setting [8]) and in assay [1] (setting [9]) were 874 and 918, respectively. Also, the z-score is 0.291 (inactive) in assay [2] (setting [10]) and -2.77 in assay [2] (setting [11]).
As for `Cc1cc(C(=O)CN2CCCC2)c(C)n1-c1ccc(F)cc1`, the fold change was 0.909 (inactive) in assay [1] (stronger effect = lower value) and 0.246 in assay [1] (setting [7]). Moreover, the cell count in assay [1] (setting [8]) stood at 8040; in assay [1] (setting [9]), 8840. For the same molecule, the z-score in assay [2] (setting [10]) is -0.384 (inactive); in assay [2] (setting [11]), 0.483.
Take `CCCC[N+]1(C)[C@@H]2CC(OC(=O)C(CO)c3ccccc3)C[C@H]1[C@@H]1O[C@@H]12` (some centres undefined): the fold change in assay [1] (setting [12]) was 0.94 (inactive); in assay [1] (setting [7]), 1.14. The cell count in assay [1] (setting [8]) was 9330; in assay [1] (setting [9]), 9930. In addition, the figures for the z-score in assay [2] (setting [10]) and in assay [2] (setting [11]) were -0.311 (inactive) and 0.426, respectively.
